DAX1 inh-1 – DAX1 (NR0B1) inhibition, primary screen; actives 1.1% (n = 370,000); inhibition, % at 6.8 µM; HEK293T StAR-luciferase reporter, SF-1/DAX-1 repression relief;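 active = inhibition above the mean over all tested compounds plus 3 SD, cut at about 3.6% in these data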;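 note: 0% = DAX-1 cells with DMSO and 100% = cells lacking DAX-1 with DMSO; higher inhibition means more luminescence from relief of DAX-1 repression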
hcDAF-12 act – activates DAF-12 receptor from parasite H. contortus; HEK293 hcDAF-12 lit1-tk-luc reporter, luminescence; 0% DMSO, 100% Δ7-dafachronic acid; activation, % at 6.8 µM; actives 1.4% (n = 370,000); AID 652067;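 active = activation above the mean of all tested compounds plus 3 SD, cut at about 5.5% in these data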;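 note: 100% = response to 3 µM Δ7-dafachronic acid high control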
ssDAF-12 act – activators of S. stercoralis DAF-12 nuclear receptor. HEK293 ssDAF-12/GRIP1 lit1-tk-luc reporter, luminescence; % of 3 µM dafachronic acid response. activation, % at 6.8 µM. actives 1% (n = 370,000). AID 652126;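 active = activation above the mean over all tested compounds plus 3 SD, cut at about 0.9% in these data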;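 note: 0% = DMSO-only wells and 100% = 3 µM delta7-dafachronic acid wells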
DAX1 inh-2 – inhibits human nuclear receptor DAX1. HEK293 Gal4-DAX1 luciferase reporter, luminescence. inhibition, % at 6.75 µM. actives 0.99% (n = 340,000). AID 504766;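 active = inhibition above the mean over all tested compounds plus 3 SD, cut at about 4.2% in these data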;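 note: 0% = DAX1-transfected cells with DMSO and 100% = empty-vector control cells with DMSO; inhibition shows as a rise in luminescence from relieved DAX1 repression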
Target sequence (P51843 207-470 limits assumed): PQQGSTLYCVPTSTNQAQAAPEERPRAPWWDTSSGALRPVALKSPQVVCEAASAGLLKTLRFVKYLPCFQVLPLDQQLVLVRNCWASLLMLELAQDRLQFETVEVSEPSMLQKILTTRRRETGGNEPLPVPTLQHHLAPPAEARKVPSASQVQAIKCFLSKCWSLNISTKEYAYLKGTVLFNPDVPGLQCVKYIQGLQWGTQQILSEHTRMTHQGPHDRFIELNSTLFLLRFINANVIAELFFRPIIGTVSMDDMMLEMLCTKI
hgDAF-12 ag – activates the H. glycines DAF-12 receptor ligand-binding domain. HEK293 GAL4-hgDAF12 UAS-luciferase reporter, agonist luminescence; normalized to butyrate control. activation, % at 6.8 µM. actives 1.8% (n = 370,000). AID 687014;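 active = activation above a cutoff set at the mean of all screened compounds plus 3 SD, cut at about 10% in these data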;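 note: 0% = DMSO wells and 100% = sodium butyrate wells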
SMARCA2 act – activators of SMARCA2 function; AID 652017; activation, % at 9.1 µM; actives 1% (n = 370,000); MG213 cells, MMTV-luciferase reporter, dexamethasone, overnight; in the data active = activation above about 7.8%;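 note: 0% = vehicle wells and 100% = reference activator wells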
An asterisk follows results filed as active; / = no result shown. Shown are actives, neighbours in structure and some others; about 4.8% of the full set was active somewhere.

SMILES	DAX1 inh-1	hcDAF-12 act	ssDAF-12 act	DAX1 inh-2	hgDAF-12 ag	SMARCA2 act
CC(C)(C)OC(=O)C[C@H]1C/C=C\C[C@@H](CC(=O)N(CCO)Cc2ccccc2)C(=O)N[C@H](Cc2ccccc2)COC1=O	-0.7	-1.7	-1.2	0.2	-3.0	1.1
O=C1C2C3C=CC(C3=C3CCCCC3)C2C(=O)N1c1ccccc1 (stereo not drawn)	-0.2	-0.8	-1.4	-0.6	0.3	-1.4
O=C(Nc1nccs1)c1ccc(CSc2ccccc2)o1	6.2*	1.6	0.4	0.3	9.5	1.7
C/C(=N\NC(=S)NC1CCCCC1)c1ccc(Cl)c(Cl)c1	0.3	-1.1	-1.6	25.0*	-1.5	-1.3
Cc1ccc(C(=O)N(C)CC(=O)Nc2cccc(C)c2C)o1	0.1	1.0	0.3	-0.5	-3.1	-0.7
O=C(CC1C(=O)NCCN1Cc1c(F)cccc1Cl)NC1CCCC1 (stereo not drawn)	0.1	0.3	-1.9	-0.5	-2.9	-1.7
O=C(Nc1ccc(Cl)c(Cl)c1)c1ccccc1	-0.3	2.0	-0.4	3.4	2.7	3.2
Cc1ccc2c(c1)N(CC(=O)Nc1ccccc1F)C(=O)CO2	0.0	-0.3	-1.6	-0.7	0.3	-2.2
COCCn1c(=NC(=O)c2ccc(S(=O)(=O)N3CCCc4ccccc43)cc2)sc2cc(S(C)(=O)=O)ccc21	0.4	0.2	-1.1	4.7*	2.0	0.5
Cc1ccc(-c2nc3c4ccccc4ccn3c2Cc2ccccc2C(F)(F)F)cc1	0.8	4.5	0.9*	/	1.9	-1.3
O[C@H](COc1cc(F)cc(F)c1)CN1CCC(C(O)(c2ccccc2)c2ccccc2)CC1	-0.6	-1.0	-0.8	/	-1.7	-4.2
COc1ccc(OCc2cccc(C(=O)Nn3cc([N+](=O)[O-])cn3)c2)cc1	2.5	5.3	-0.4	-3.6	11.4*	2.8
COc1ccc(-c2cc(C(=O)NCc3cccs3)no2)cc1	1.2	3.8	-0.7	0.4	8.7	-0.1
CN(C)c1nc(N/N=C/c2c[nH]c3ccccc23)nc(N2CCOCC2)n1	-0.1	2.8	1.2*	2.8	-0.9	-4.6
Cc1occc1C(=O)Nc1cccc(C(=O)O)c1	1.2	1.8	0.2	0.8	3.4	7.2
CCn1cc(S(=O)(=O)CC(=O)Nc2ccc3c(c2)OCCO3)c2ccccc21	-1.4	-3.2	-1.1	0.3	-2.7	-3.8
Cc1cc(NC(=O)CSc2nnc(C)o2)no1	2.6	0.3	-0.7	0.6	1.6	0.6
O=C(Nc1ccc2c(c1)OCO2)Nc1ccc(F)cc1F	2.8	0.3	-0.5	2.4	10.8*	2.9
c1coc(C2Nc3ccccc3-c3nc4ccccc4n32)c1 (stereo not drawn)	1.0	1.2	-0.9	-1.6	6.8	6.9
O=C(N(c1ccccn1)c1ccccn1)C12CC3CC(CC(Cl)(C3)C1)C2	-0.3	6.2*	-2.1	1.3	-0.2	7.1
O=C(NCCc1ccc(F)cc1)Nc1ccc2c(c1)OCO2	1.8	2.3	-0.4	2.8	8.9	3.4
N#Cc1ccc(C(S(=O)(=O)Cc2ccccc2)S(=O)(=O)Cc2ccccc2)cc1	-0.9	0.5	-0.3	4.1	0.8	-3.2
CC(C)C(=O)N[C@@H]1c2ccccc2CC[C@@H]1OCc1ccccc1	0.1	-1.9	-1.1	0.7	-1.0	-1.3
CCN(Cc1nc2ccccc2n1C)c1ccccc1	0.3	4.4	2.1*	-0.3	6.0	7.0
Cc1ccc(S(=O)(=O)N2CCCCC2)cc1C(=O)N1CCCCCC1	-0.9	-1.1	-1.3	0.4	-2.3	0.6
SMILES	DAX1 inh-1	hcDAF-12 act	ssDAF-12 act	DAX1 inh-2	hgDAF-12 ag	SMARCA2 act
COC(=O)[C@H](CC(C)C)NC(=O)/C=C/[C@H]1O[C@@H](n2cc(C)c(=O)[nH]c2=O)C[C@@H]1O	-0.9	-1.0	-1.2	/	-0.3	-3.6
O=C(COC(=O)c1cc2ccccc2oc1=O)Nc1cccc(S(=O)(=O)N2CCCCCC2)c1	0.2	0.9	0.4	0.6	4.7	-2.1
C/C(=N/NC(=O)c1cc2ccccc2cc1O)C1C(=O)c2ccccc2C1=O	1.0	2.8	-0.7	0.1	1.5	0.5
CCOCCCN(CCC#N)C(=O)C1CCN(S(=O)(=O)c2ccc(-n3cnnn3)cc2)CC1	-0.3	-0.9	-0.8	0.7	2.2	-0.5
O=C(c1cc(C2CCCCN2S(=O)(=O)c2cccs2)on1)N1CCOCC1 (stereo not drawn)	-0.6	-1.0	-1.2	/	0.4	-5.8
CC1(C(=O)Nc2ccc3c(c2)OCCO3)CN(S(C)(=O)=O)CC(=O)N1Cc1cccc(C(F)(F)F)c1 (stereo not drawn)	-0.4	-0.8	-0.5	/	-1.9	2.1
CCCCNC(=O)N1CCCC1C(=O)Nc1cccc(OC)c1 (stereo not drawn)	0.0	-1.8	-1.7	/	-1.9	0.2
Cc1ccc2c(c1)NC(=O)C(CC(=O)NCCCN1CCCCC1)O2 (stereo not drawn)	-0.4	-1.4	-1.0	4.5*	6.5	-0.5
Cc1nn(-c2nc(-c3ccco3)cc(C(F)(F)F)n2)c(C)c1Br	-0.2	-2.2	-1.3	4.7*	-0.3	-2.4
Oc1ccc(/C=C/c2ccc3cccc(O)c3n2)cc1Br	1.4	2.5	-0.7	1.3	10.5*	3.3
CC(C)(C)C(=O)O/N=C(\N)COc1cccc(Cl)c1	-0.1	1.8	-0.8	6.9*	5.1	-14.9
O=C(Cn1ccc([N+](=O)[O-])n1)N1CCCCC1	-0.1	-1.4	-1.2	5.5*	-1.3	1.5
CN1CCN(CCCNc2nc3ccccc3c3nc(-c4ccccc4)nn23)CC1	0.7	-2.0	-0.5	0.3	0.8	4.0
COc1ccc(OC)c(S(=O)(=O)N2CCCC(C(=O)N3CCOCC3)C2)c1 (stereo not drawn)	-0.2	-2.2	-0.8	2.9	-0.2	-0.6
N#CCSc1nnc(-c2ccc3c(c2)OCO3)o1	1.4	-1.8	-1.1	-0.2	0.2	2.4
CC(=O)Cn1cnc2c(cnn2-c2ccc(F)cc2)c1=O	2.2	-1.2	1.0*	1.4	3.8	-4.5
O=C(CSc1nccc(=O)[nH]1)Nc1ccc2c(c1)OCCO2	1.3	1.5	0.1	4.8*	11.2*	7.1
O=C(c1ccc(-c2ccccc2Cl)o1)N1CCN(c2ccccc2O)CC1	0.5	4.2	-0.2	0.9	0.7	-2.3
COc1ccc(-n2ncc3c(=O)n(CC(C)=O)cnc32)cc1	0.1	1.8	-0.9	1.2	0.3	-2.8
CN(C)S(=O)(=O)c1ccc2c(c1)c(=O)c(C(=O)NCCCN1CCCCCC1)cn2C	1.2	1.1	-1.6	5.2*	2.9	0.4
Cc1ccc(C(=O)Nc2ccccc2OC(F)F)cc1	-0.8	0.0	-0.8	-0.8	10.7*	0.4

Bioassay records from PubChem.
